This passage reports Potency results from PubChem BioAssay AID1030 (National Center for Advancing Translational Sciences (NCATS), 2008).

About 16,000 (7.3%) of roughly 220,000 compounds were called active. Where a call stands in place of a potency, no number is given. Not shown: some 25% with an inconclusive outcome. Calls come from the whole dose curve; as a rule, active = well fitted inhibition curve with a large enough effect (not every such curve was filed as active); inconclusive = small, poorly fitted or top-dose-only effect, or another doubt; inactive = no such curve, though single readings can be large or run the other way. For the sample, actives were picked, then their nearest neighbours and some compounds at random.
Potency is the fitted concentration of half-maximal effect.

In the assay the target is Aldehyde dehydrogenase 1A1 (Homo sapiens) (UniProt P00352). Briefly: qHTS Assay for Inhibitors of Aldehyde Dehydrogenase 1 (ALDH1A1). As to conditions: Purified ALDH1A1, NADH fluorescence, propionaldehyde substrate; series mostly up to 75.3 µM.
Chain of Aldehyde dehydrogenase 1A1 (Homo sapiens) (P00352 whole entry, looked up): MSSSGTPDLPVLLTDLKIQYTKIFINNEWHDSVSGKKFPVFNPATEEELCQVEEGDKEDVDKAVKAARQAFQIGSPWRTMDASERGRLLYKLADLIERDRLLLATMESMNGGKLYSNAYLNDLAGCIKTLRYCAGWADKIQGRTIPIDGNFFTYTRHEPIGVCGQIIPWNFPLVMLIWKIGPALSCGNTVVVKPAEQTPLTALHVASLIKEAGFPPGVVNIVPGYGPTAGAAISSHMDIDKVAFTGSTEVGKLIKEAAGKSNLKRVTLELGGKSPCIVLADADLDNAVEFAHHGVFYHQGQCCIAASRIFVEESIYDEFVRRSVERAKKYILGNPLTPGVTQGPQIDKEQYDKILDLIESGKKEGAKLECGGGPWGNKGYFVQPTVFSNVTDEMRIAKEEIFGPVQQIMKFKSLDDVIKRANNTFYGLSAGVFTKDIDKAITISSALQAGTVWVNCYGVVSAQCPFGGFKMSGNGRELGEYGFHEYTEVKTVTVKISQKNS
Take `CCOc1ccc(CCNC(=O)C2=C(C)C(=O)OC23CCC(C)CC3)cc1OCC` (configuration not stated): the Potency result is “inactive”.

In the case of `CCOC(=O)c1ccc(COC(=O)c2cc(=O)[nH]c3ccccc23)o1`, the Potency result was “inactive”. As to `O=C(/C=C/c1ccc(Cl)cc1)Nc1ccc(Br)cn1`, the Potency result is “inactive”.

Take `CCOC(=O)c1ccc(-c2ccc(C(=O)Nc3cccnc3)o2)cc1`: the Potency is 22.4 µM (active). Take `CCO[C@@H]1OC(C(N)=O)=C[C@H](c2ccc(Br)cc2)[C@H]1CCCO`: the Potency result was “inactive”. For the compound `CCCCNc1nc2c(c(=O)[nH]c(=O)n2C)n1CCOc1ccccc1`, the Potency entry was “inactive”. For `Oc1cc(O)c2c(c1)OC(c1ccc(O)c(O)c1)C(O)C2` (configuration not stated) the value was 10 µM (active); for `Fc1cccc(CSc2nnc3ccc(-c4ccncc4)nn23)c1`, “inactive”; for `CCCN(CCC)c1ccc(C(O)c2nnc(-c3ccccc3)o2)cc1` (configuration not stated), “inactive”. In the case of `CCc1cccc2c(=O)c(C(=O)NCCCOC)c[nH]c12`, the Potency is 2 µM (active). With `Cc1ccc(C(=O)c2c(NC(=O)c3ccncc3)sc3c2CCCC3)cc1`, the Potency entry is “inactive”. Take `COc1ccc(OC)c(S(=O)(=O)Nc2cccc(-c3ccc4nncn4n3)c2)c1`: the Potency entry is “inactive”. As for `Cc1ccccc1C1=N/C(=C/c2cccnc2)C(=O)O1`, the entry is “inactive”. On to `CN(CCOc1ccc(Br)cc1)CC(=O)Nc1cccc(S(=O)(=O)NC2=NCCC2)c1`, for which the Potency entry is “inactive”. Take `O=C(CNC(=O)c1cc(=O)[nH]c2ccccc12)Nc1ccc(F)c(F)c1`: the Potency result was “inactive”. As for `O=C(c1cccnc1)N(c1cc2sc(=O)oc2c2ccccc12)S(=O)(=O)c1ccccc1`, the figure is 10 µM (active); as for `COC(=O)C1=C(C)N(C)C(=O)NC1c1ccc([N+](=O)[O-])o1` (configuration not stated), 25.1 µM (active); as for `CCCCNC(=O)CCNC(=O)c1ccc(C(C)(C)C)cc1`, “inactive”. As for `O=C(c1cccc(F)c1)N1CCN(c2ccc([N+](=O)[O-])c3cccnc23)CC1`, the entry is “inactive”; as for `Cc1ccc(CN2CCN(Cc3ccc4ncccc4c3)CC2CCO)cc1` (configuration not stated), “inactive”; as for `Clc1cc(-c2ccc(/C=N/n3cnnc3)o2)ccc1Br`, “inactive”. In the case of `CC(Sc1nnnn1C1CCCCC1)C(=O)O` (configuration not stated), the Potency result is “inactive”.

With `COC(=O)CCC(=O)N1CCCC(CO)(Cc2ccccc2)C1` (configuration not stated), the Potency entry is “inactive”.

Turning to `CC(=O)c1c(C)[nH]c(C(=O)OCC(=O)NCCC(C)C)c1C`, the Potency result was “inactive”. As for `COC(=O)c1ccc(/C=N/N2C(C)CCCC2C)cc1` (configuration not stated), the entry is “inactive”. For `CCn1cc(C(=O)N2CCN(Cc3ccc4c(c3)OCO4)CC2)c2cc(OC)c(OC)cc2c1=O` the value was 2.24 µM (active); for `CCOc1ccc(Br)cc1S(=O)(=O)Nc1ccc(C(=O)OC(C)C(=O)N(C)c2ccccc2)cc1` (configuration not stated), “inactive”. As for `Cc1ccc(-n2c(N)c(C(=O)N3CCOCC3)sc2=S)c(C)c1`, the figure is 10 µM (active); as for `O=C(Nc1ccc2c(c1)CCC2)c1ccc(Br)s1`, “inactive”; as for `Cc1ccc(C(=O)N/C(=C/c2cccs2)C(=O)N2CCCCC2)cc1`, “inactive”. As to `CN1CCN(C(=O)C2C3C=CC(C3)C2C(=O)O)CC1` (configuration not stated), the Potency result was “inactive”. For `CCN(c1ccccc1)S(=O)(=O)c1ccc2[nH]c(=O)[nH]c2c1` the value was “inactive”; for `CCCCOc1ccc(C(=O)NN2CCN(C)CC2)cc1`, “inactive”. For `CN1C(=O)/C(=C\c2cc(Br)cs2)c2ccccc21` the value was “inactive”. For `S=C(Nc1cccc(Cl)c1)Nc1ccc2cn[nH]c2c1` the value was 28.2 µM (active). For `O=C(c1ccc(F)cc1)N1CCC(n2nnc3ccccc32)CC1`, the Potency entry is “inactive”. As for `COc1ccc(Cl)cc1-n1c(C)cc(C(=O)OCC(=O)N2CC(=O)Nc3ccccc32)c1C`, the entry is “inactive”. In the case of `CCS(=O)(=O)C1=NSC2=NC(=O)/C(=C\c3cc(C)n(-c4cccc(OC)c4)c3C)C(=N)N21`, the Potency was 20 µM (active).

For `COc1ccc(C/C(N)=N/OC(=O)c2ccco2)cc1OC`, the Potency result was “inactive”.

Regarding `Cc1ccc(Cl)cc1NC(=O)COC(=O)C1CCCCC1`, the Potency result was “inactive”. `Cc1ccc(NC(=S)NCCN2CCOCC2)cc1`: the Potency entry is “inactive”.

For `CN1CCN(C(=O)/C(=C\c2ccc3c(c2)OCO3)NC(=O)c2cccs2)CC1`, the Potency result is “inactive”. For `Cc1ccc(S(=O)(=O)N2CCN(C(=O)c3cccs3)CC2)cc1` the value was “inactive”. For `COc1cc(C(=S)NCc2ccccc2)cc(Br)c1O` the value was 1.78 µM (active).

In the case of `NC(=O)COc1ccc(C23CC4CC(CC(C4)C2)C3)cc1`, the Potency entry was “inactive”.

In the case of `CCOCCc1c(O)nc(SCC(=O)NCc2ccco2)[nH]c1=O`, the Potency entry is “inactive”.

On to `CC(Nc1nc(N2CCCC2)nc2ccccc12)c1ccccc1` (configuration not stated), for which the Potency result is “inactive”. As to `COc1ccc(OC)c(NC(=O)CN(Cc2ccc(Cl)cc2)S(C)(=O)=O)c1`, the Potency entry was “inactive”. For `Cn1cnc([N+](=O)[O-])c1Sc1ccccc1`, the Potency was 11.2 µM (active). As for `CCc1ccccc1N1CN(Cc2ccco2)CNC1=S`, the entry is “inactive”; as for `Cc1cccc(C)c1OCC(=O)NC(Cc1c[nH]c2ccccc12)C(=O)O` (configuration not stated), “inactive”; as for `CN(CC(=O)Nc1ccccc1[N+](=O)[O-])Cc1ccc(Br)cc1`, “inactive”. For `Cc1cc(CO)nn1-c1ccc([N+](=O)[O-])cc1` the value was “inactive”; for `CCCNS(=O)(=O)c1ccc2c(c1)CCCN2C(C)=O`, 22.4 µM (active).

As to `CC(=O)c1ccc2c(c1)OCCOCCOc1ccc(C(C)=O)cc1OCCOCCO2`, the Potency result was “inactive”. Take `CCOCCCN(C(=O)Cn1nnc(-c2ccc(OC)c(OC)c2)n1)C(CC)C(=O)NC1CCCC1` (configuration not stated): the Potency entry is “inactive”.

For `CC1CCN(c2ccc(S(=O)(=O)Nc3cc(C(=O)O)cc(C(=O)O)c3)cc2[N+](=O)[O-])CC1`, the Potency result was “inactive”. `O=C(CN1CCN(c2ccc(Cl)cc2)CC1)N1CCCC1`: the Potency result is “inactive”. Regarding `Cc1cc(NC(=O)CSc2nccn2-c2ccc([N+](=O)[O-])cc2)no1`, the Potency entry was “inactive”. `Cc1cn(C)c(=O)n(C)c1=O`: the Potency result was “inactive”.

`O=C(CCC1CCCN(C(=O)Cc2ccc(F)cc2)C1)N1CCN(c2ccccn2)CC1` (configuration not stated): the Potency result was “inactive”. For `O=c1[nH]n2c(=O)c3c([nH]c2c1N=Nc1ccccc1)CCC3` the value was “inactive”; for `O=C(O)/C=C/C(=O)NNc1ccc([N+](=O)[O-])cc1`, 14.1 µM (active); for `O=C(NCCc1ccccn1)c1cc(-c2ccc(Cl)cc2)nc2ccccc12`, “inactive”. For `CCSC1=NCCN1S(=O)(=O)c1ccc(F)cc1` the value was “inactive”; for `CCCCC/C=C\C/C=C\C/C=C\CCCCC(=O)NCC(=O)O`, “inactive”; for `Cc1nn2c(c1-c1ccccc1)N=C(c1ccco1)CC2c1ccccc1` (configuration not stated), 22.4 µM (active). For `COc1ccc(C(=O)Nc2ccc(-n3nncc3C(C)(C)C)cc2)cc1` the value was “inactive”; for `Cn1cc(CCC(=O)NCc2ccc3c(c2)OCO3)c2ccccc21`, “inactive”. For `CC1(C)C2CCC1(C)C(OC(=O)c1ccc(O)cc1)C2` (configuration not stated), the Potency result is “inactive”. On to `O=C(CCN1C(=O)c2ccncc2C1=O)Nc1cc(F)ccc1F`, for which the Potency entry is “inactive”.

`COc1ccc2c(c1)c(=O)c(C(=O)c1ccc(Cl)cc1)cn2CC(=O)Nc1ccc(F)cc1`: the Potency entry was “inactive”.
